Each structure is given as a SMILES string. “And” between values parts separate entries of the source, which are not always exact repeats. Identical values can stand only once. The source made the active and inactive calls. No stated cut-off is given here; in the data, active means fold change permeability below about 0.7 or above about 1.3; inactive means in between.

The test in a line: compounds altering in vitro BBB leakiness – cell-based, FITC-avidin fluorescence, HTS, primary screen (AID 1963498). Further: test concentration not given here. The conditions noted are these: brain endothelial barrier, actives lie on both sides.
In the case of `CN[C@@H]1C[C@@H](c2ccc(Cl)c(Cl)c2)c2ccccc21`, the fold change permeability is 1.2 (inactive).
`Cc1nccc2c1[nH]c1ccccc12`: the fold change permeability is 1.2 (inactive).
With `CC(C)(C)c1o[nH]c(=O)c1CC(N)C(=O)O` (stereo not given), the fold change permeability is 1.1 (inactive).
Take `NCC(CP(=O)(O)O)c1ccc(Cl)cc1` (stereo not given): the fold change permeability is 1 (inactive).
With `CN1C(=O)CCS(=O)(=O)C1c1ccc(Cl)cc1` (stereo not given), the fold change permeability was 1.3 (active).
With `Oc1ccc2c3c1O[C@H]1c4[nH]c5ccccc5c4C[C@@]4(O)[C@@H](C2)N(CC2CC2)CC[C@]314` the figure was 1 (inactive); with `NC1CCc2cc(O)c(O)cc2C1` (stereo not given), 0.7 (active); with `COc1ccc2c(c1OC)C(=O)O[C@H]2[C@@H]1c2cc3c(cc2CCN1C)OCO3`, 1.2 (inactive).
Take `O=C(O)c1nn(Cc2ccc(Cl)cc2Cl)c2ccccc12`: the fold change permeability was 1.9 (active).
For `CC(C)[C@H]1CN[C@H](C(=O)O)[C@H]1CC(=O)O`, the fold change permeability is 1.1 (inactive).
Consider `COc1ccc(CCNCc2ccc(OC)c3ccccc23)cc1`, for which the fold change permeability was 1.7 (active).
As to `CC(C)(C)NCC(O)c1ccccc1Cl` (stereo not given), the fold change permeability was 0.7 (active).
With `CNCC(O)c1ccc(O)cc1` (stereo not given) the figure was 0.7 (active); with `CNCCc1c[nH]c2ccc(O)cc12`, 0.8 (inactive); with `Fc1ccc(C(OCCN2CCN(CCCc3ccccc3)CC2)c2ccc(F)cc2)cc1`, 1.6 (active).
As to `CC(C)C[C@H](NP(=O)(O)O[C@@H]1O[C@@H](C)[C@H](O)[C@@H](O)[C@H]1O)C(=O)N[C@@H](Cc1c[nH]c2ccccc12)C(=O)O`, the fold change permeability was 1.4 (active).
With `NNC(=O)c1ccc(O)cc1`, the fold change permeability is 0.8 (inactive).
With `CC1OC(C[N+](C)(C)C)CC1O` (stereo not given) the figure was 0.9 (inactive); with `NC(N)=NOCC[C@H](N)C(=O)O`, 1 (inactive) and 0.8 (inactive).
Turning to `CCCN(CCC)C1CCc2ccc(O)cc2C1` (stereo not given), the fold change permeability is 1.1 (inactive).
With `COC(=O)C1=CCCN(C)C1` the figure was 1.2 (inactive); with `CC(C)Oc1cccnc1N(C)C1CCN(Cc2ccccc2)CC1`, 1.5 (active); with `CC(=O)[C@H]1CCC2C3CC[C@H]4C[C@H](O)CC[C@]4(C)C3CC[C@@]21C` (stereo not given in full), 0.9 (inactive).
In the case of `CCN1C[C@]2(COC)[C@H](O)C[C@H](OC)[C@]34C1[C@H]([C@H](OC)[C@H]23)[C@]1(OC(C)=O)[C@H]2[C@@H](OC(=O)c3ccccc3)[C@](O)(C[C@H]24)[C@@H](OC)[C@@H]1O`, the fold change permeability was 1 (inactive).
For the compound `COc1ccc(Cc2nccc3cc(OC)c(OC)cc23)cc1OC`, the fold change permeability was 1.2 (inactive).
On to `COc1ccc(OC)c(C(O)C(C)N)c1` (stereo not given), for which the fold change permeability was 0.8 (inactive).
Turning to `c1ccc2c(c1)[I+]c1ccccc1-2`, the fold change permeability was 1.7 (active).
With `NC(=O)c1cc(N2CC2)c([N+](=O)[O-])cc1[N+](=O)[O-]` the figure was 1 (inactive).
For the compound `NC(Cc1cc(O)c(O)cc1O)C(=O)O` (stereo not given), the fold change permeability is 0.9 (inactive).
With `COc1cc2c3c(c1OC)-c1ccccc1C[C@H]3N(C)CC2` the figure was 1.9 (active); with `Nc1ncnc2c1ncn2[C@@H]1O[C@H](COP(=O)(O)CP(=O)(O)OP(=O)(O)O)[C@H](O)C1O` (stereo not given in full), 0.9 (inactive).
Turning to `O=C1C=CC(=O)C=C1`, the fold change permeability was 1 (inactive).
With `NCCc1c[nH]c2ccccc12` the figure was 1.4 (active).
Regarding `CC(=O)NBr`, the fold change permeability was 1 (inactive).
`C=CCN1CC[C@]23c4c5ccc(O)c4O[C@H]2C(=O)CC[C@@]3(O)[C@H]1C5`: the fold change permeability is 1 (inactive).
